Screening data from PubChem BioAssay.
A selection: hits, their analogues and other compounds. The true share with any hit is near 4.1%.
IDE cell inh = inhibits human insulin-degrading enzyme in HEK cells; FAbetaB cleavage, fluorescence polarization; inhibition, % at 5.59 µM; AID 434962; 320,000 tested, 0.41% active; P14735;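 active = percent inhibition above the average of all tested compounds plus 3 SD, set per screening campaign, cut at about 16% in these data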;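 note: IDE supplied by intact live HEK cells; FP after avidin binding of uncleaved biotin substrate so inhibition keeps polarization high; 0% = DMSO wells and 100% = 60 µM reference IDE inhibitor Ii1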
CaV13 FRET inh = Disruptors of the CACNA1D IQ motif to Ca2+-dependent inactivation inhibitor domain association, primary screening, Förster resonance energy transfer in intact living …; HEK cells, CFP/YFP FRET ICDI-IQ, plate reader, 10 min; percent FRET-ratio fall versus neutral wells; inhibition, % at 12.3 µM; 340,000 tested, 0.098% active;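 active = mean replicate inhibition of at least 30% and at least 1% of replicates passing that level; inconclusive = only one of the two criteria is met; inactive = neither criterion is met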;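 note: 0% = median of the neutral control wells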
PolyA inhibitor = yeast polyadenylation inhibition. S. cerevisiae SKY197-pL101 polyadenylation reporter, beta-gal luminescence; efflux-impaired pdr1/pdr3 knockout yeast; score 100 = 6 SD above DMSO. activity score, % at 12 µM. 300,000 tested, 0.02% active. AID 1875;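 active = lowest replicate activity score at least 50, where 100 means six control SD above control mean; inconclusive = lowest score under 50 but half or more replicates reach 50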;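 note: yeast exposed to compound for 9 h at 30 °C; higher score means more reporter readthrough which indicates perturbed polyadenylation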
IDE cell activ = activators of human insulin-degrading enzyme in cells; P14735; HEK cells, FAbeta-B cleavage, fluorescence polarization; 0% vehicle, 100% cell-free pure enzyme wells; activation, % at 5.96 µM; 340,000 tested, 0.073% active;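 active = activation above the mean of all tested compounds plus 3 SD, set per screening campaign, cut at about 17% in these data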
PfM18AAP inh-1 = PfM18AAP enzyme inhibition; recombinant PfM18AAP, H-Glu-NHMec fluorogenic cleavage; inhibition, % at 7.35 µM; 290,000 tested, 1.2% active;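 active = inhibition above the campaign mean inhibition over all tested compounds plus 3 SD, cut at about 28% in these data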;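 note: 0% = plate median of test compound wells and 100% = 2 mM ZnCl2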
ALR H2O2 inh = human ALR oxidase inhibition via reduced H2O2; P55789; purified ALR, DTT oxidation, H2O2 HRP-luminol luminescence; inhibition, % (no concentration beside the values); 290,000 tested, 3.8% active; AID 485317;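 active = mean replicate inhibition above about 79%, with every replicate also reaching it, limit read from the data; inconclusive = only one of the two criteria met; inactive = mean below limit and not every replicate reaching it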
Target sequence (P55789 whole entry, looked up): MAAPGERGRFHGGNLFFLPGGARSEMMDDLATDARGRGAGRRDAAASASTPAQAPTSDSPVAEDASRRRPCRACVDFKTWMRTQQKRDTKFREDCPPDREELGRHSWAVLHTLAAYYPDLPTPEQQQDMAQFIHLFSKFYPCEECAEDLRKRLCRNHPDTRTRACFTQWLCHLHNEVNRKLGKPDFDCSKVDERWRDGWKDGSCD
PfM18AAP inh-2 = PfM18AAP inhibition, confirmation. shares compounds with PfM18AAP inh-1. recombinant PfM18AAP, H-Glu-NHMec fluorogenic cleavage. inhibition, % at 7.35 µM. 2,400 tested, 28% active. AID 2170;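 active = mean inhibition over replicate wells above the hit cutoff set for the earlier primary screen, cut at about 29% in these data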;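 note: 0% = median of test compound wells and 100% = 2 mM ZnCl2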
CTSL1 confirm = Cathepsin L (human) inhibition, confirmation. shares compounds with PfM18AAP inh-1. purified cathepsin L1, Z-Leu-Arg-MCA fluorescence. inhibition, % at 5.96 µM. 2,400 tested, under 10 active. AID 2178;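 active = average inhibition across replicates above the hit cutoff set in the earlier primary screen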;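 note: 0% = median of test compound wells and 100% = Z-Phe-Ala-diazomethylketone 1 µM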
Target sequence (P07711 whole entry, looked up): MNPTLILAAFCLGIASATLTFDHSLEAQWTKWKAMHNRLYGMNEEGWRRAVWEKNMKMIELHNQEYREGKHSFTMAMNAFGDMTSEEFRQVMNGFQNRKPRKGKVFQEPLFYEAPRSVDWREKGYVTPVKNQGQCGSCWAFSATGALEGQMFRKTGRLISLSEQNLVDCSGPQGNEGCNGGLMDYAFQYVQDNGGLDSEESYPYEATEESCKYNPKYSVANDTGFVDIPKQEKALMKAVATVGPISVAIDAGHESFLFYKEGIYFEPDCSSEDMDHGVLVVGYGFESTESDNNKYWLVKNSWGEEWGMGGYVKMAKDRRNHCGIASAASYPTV
* hit, by the source's call; ? = inconclusive; nt = not tested or not shown.

SMILES	IDE cell inh	CaV13 FRET inh	PolyA inhibitor	IDE cell activ	PfM18AAP inh-1	ALR H2O2 inh	PfM18AAP inh-2	CTSL1 confirm
O=c1c(Cl)c(NCc2ccc(F)cc2)cnn1C12CC3CC(CC(C3)C1)C2	4	-4	-24	-4	5	-1	nt	nt
CCOc1ccc(C(=O)n2cnnc2N)cc1	0	-2	1	4	48*	nt	56*	1
CCOC(=O)Cc1csc(NC(=O)NC2(C(F)(F)F)Oc3ccccc3O2)n1	4	-4	11	3	90*	34	68*	1
Nc1ccc(-n2cc(-c3ccccc3)[nH]c2=S)cc1	3	-20	21	0	44*	91*	11	-1
Cc1cc(NC(=O)c2cc([N+](=O)[O-])cc([N+](=O)[O-])c2C)no1	4	0	5	1	-6	-26	nt	nt
Cc1ccnc(Nc2nc(-c3ccc(O)c(O)c3)cs2)c1	1	-19	22	1	62*	98*	47*	-1
Cc1cccc(Nc2nc(-c3ccc(O)c(O)c3)cs2)n1	-3	-19	12	-8	54*	99*	28	-5
COc1ccc(Cl)cc1NC(=O)CN(C)C(=O)CCCNC(=O)c1ccc(Cl)cc1	-2	-4	nt	1	nt	-11	nt	nt
CCc1ccc(C2C(C(=O)O)c3ccccc3C(=O)N2C)cc1 (stereo not drawn)	-5	nt	28	6	2	-15	nt	nt
COc1c(Br)cc(/C=N/n2c(-c3ccccc3)n[nH]c2=S)c(O)c1Br	-1	-6	-22	0	45*	22	-9	-3
Cc1[nH]c2ccccc2c1C(=O)CN1CCCC1	0	-8	19	0	2	-15	nt	nt
O=c1/c(=C\c2ccc(F)cc2)sc2n1CCCN=2	0	-7	11	5	1	49	nt	nt
CC1(C)Cc2cccc(OCC(=O)NCc3ccccc3F)c2O1	5	-2	nt	3	nt	nt	nt	nt
Cc1ccccc1NC(=S)c1ccc2ccccc2n1	1	-14	8	7	41*	-3	-24	3
O=C(C1=C(O)C(=O)N(CCN2CCOCC2)C1c1ccc([N+](=O)[O-])cc1)c1cc2ccccc2o1 (stereo not drawn)	-1	nt	2	0	34*	70	-36	-1
Fc1ccc(CN2CC[C@H]3C=CCc4cccc(c43)C2)cc1	4	-5	nt	0	nt	-12	nt	nt
O=C(CN1CCN(S(=O)(=O)c2ccc(F)cc2)CC1)c1ccc(O)c(O)c1	2	-20	5	-5	73*	nt	34*	4
C/C(=N\N1C(=O)CSC1=S)c1ccc(Br)cc1	3	-7	0	-1	50*	-30	10	5
CCOc1cc(/C=C2\SC(N)=NC2=O)ccc1O	8	-22	15	0	38*	98*	-16	0
O=C(NC1CCCCC1)OC[C@@H]1CSCCS(=O)(=O)N1	nt	-5	nt	nt	nt	nt	nt	nt
CCCNc1c(N)c(=O)oc2ccccc12	-3	-8	-9	3	49*	34	-3	-6
CC(C)(C)NC(=O)c1ccccc1-c1nc2ccccc2s1	0	-6	10	3	26	-5	nt	nt
CCCCCn1c(=O)c(C(=O)c2ccccc2)nc2ccccc21	-5	-3	-5	2	-7	-15	nt	nt
O=S(=O)(/N=C(/c1ccccc1)N1CCOCC1)c1ccc(F)cc1	-1	-7	4	7	-11	-3	nt	nt
O=C(NNc1nc2ccccc2s1)c1ccc(F)cc1	-1	-5	-3	2	32*	nt	2	0
SMILES	IDE cell inh	CaV13 FRET inh	PolyA inhibitor	IDE cell activ	PfM18AAP inh-1	ALR H2O2 inh	PfM18AAP inh-2	CTSL1 confirm
COc1ccc2nc(SCC(=O)c3ccco3)[nH]c2c1	-5	-8	-7	-9	-1	-4	nt	nt
C=CCn1c(-c2cc3cccc(OC)c3o2)n[nH]c1=S	1	nt	-14	2	33*	29	-10	1
O=C(Nc1ccccc1)O[C@@H]1C[C@H]2CCC(=O)N3CC[C@@H](C1)[C@@H]23	-4	nt	-5	nt	-3	0	nt	nt
Cc1ccc(N(CC(=O)N/N=C/c2cccs2)S(C)(=O)=O)cc1	1	-3	-1	5	-4	20	nt	nt
CCN(CCCNC(=O)C1CCCN(S(=O)(=O)CC)C1)c1cccc(C)c1 (stereo not drawn)	6	nt	9	2	47*	99*	-40	-3
CCNC(=S)NC(=NCc1cccnc1)Nc1nc(C)cc(C)n1	6	-2	0	-13	32*	nt	-12	-3
C=CC[n+]1c(-c2ccc(Cl)cc2Cl)csc1Nc1ccc(NC(C)=O)cc1	5	-4	-2	2	-3	12	nt	nt
O=C(NNc1ccc([N+](=O)[O-])cc1)Nc1ccccc1	2	-12	-26	-2	55*	nt	32*	1
O=C(CSc1nnc(CNC(=O)c2c(F)cccc2Cl)o1)NCc1ccc2c(c1)OCO2	7	nt	7	6	-3	-13	nt	nt
COc1cccc(-n2c(Cc3cc(=O)[nH]c(=O)[nH]3)nnc2SCc2cccc(C(F)(F)F)c2)c1	6	-5	14	4	4	-4	nt	nt
CCOC(=O)C1=C(C)NC(C)=C(C(=O)OCC)C1c1ccccc1/C=C/C(=O)OC(C)(C)C	0	nt	9	nt	nt	-6	nt	nt
Oc1ccc(/C=N/n2c(COc3ccccc3)n[nH]c2=S)cc1O	8	-2	?	-3	53*	100*	20	-8
Cc1ccn2cc(-c3ccc(O)c(O)c3)nc2c1	-4	-3	-4	-2	72*	99*	51*	-8
CCC(=O)c1cc2c(C)cc(=O)oc2c(C)c1O	0	nt	3	0	4	-14	nt	nt
CCCc1c(C(=O)Nc2ccc(OC)cc2)cnn1-c1ccccc1	5	-4	15	0	4	9	nt	nt
O=C(Nn1cnnc1)c1cc2c(s1)CCCCC2	5	-4	-6	9	53*	35	55*	5
C/C(=N\Nc1ncc(Cl)cc1Cl)c1ccc(N2CCOCC2)cc1	1	-18	-9	3	52*	38	5	1
O=C(O)c1ccnc(SCC(=O)c2ccccc2)c1	8	-3	-21	0	50*	nt	26	0
C(=N\Nc1nncn1/N=C/c1ccco1)/c1ccco1	0	-16	-1	4	12	nt	nt	nt
Cc1cccc(NC(=O)/C(C#N)=C\c2cccnc2)c1	0	-2	-4	6	4	17	nt	nt
O=C(NC1CCCCC1)c1ccc2ccccc2c1O	nt	-7	nt	nt	nt	nt	nt	nt
O=c1c(O)c(-c2ccc(O)c(O)c2)oc2cc(O)cc(O)c12	2	-7	24	-8	76*	99*	65*	-5
